# Reference: paper PMC11062922 (Nature Chemical Biology, 2023)
# How the values were obtained:
# [1] = test system: AGK; set-up: species or system human, MV4-11 + K-562 + COLO205 + SK-N-BE2 + OVCAR-8; settings: read-out: apparent Kd; compound concentrations: 100 nM and 1000 nM (sheet 'Samples'), CATDS: 0.56358245780801897; n = 1
# [2] = test system: MAP2K2; set-up: species or system human, MV4-11 + K-562 + COLO205 + SK-N-BE2 + OVCAR-8; settings: read-out: apparent Kd; compound concentrations: 100 nM and 1000 nM (sheet 'Samples'), CATDS: 0.44930961839154798; n = 1
# [3] = test system: AIFM1; set-up: species or system human, MV4-11 + K-562 + COLO205 + SK-N-BE2 + OVCAR-8; settings: read-out: apparent Kd; compound concentrations: 100 nM and 1000 nM (sheet 'Samples'), CATDS: 7.0265848272952805E-2; n = 1
# [4] = test system: CLK1; set-up: species or system human, MV4-11 + K-562 + COLO205 + SK-N-BE2 + OVCAR-8; settings: read-out: apparent Kd; compound concentrations: 100 nM and 1000 nM (sheet 'Samples'), CATDS: 0.104887627590219; n = 1
# [5] = test system: CLK4; set-up: species or system human, MV4-11 + K-562 + COLO205 + SK-N-BE2 + OVCAR-8; settings: read-out: apparent Kd; compound concentrations: 100 nM and 1000 nM (sheet 'Samples'), CATDS: 9.5715512322220406E-2; n = 1
# [6] = test system: CSNK1G1; set-up: species or system human, MV4-11 + K-562 + COLO205 + SK-N-BE2 + OVCAR-8; settings: read-out: apparent Kd; compound concentrations: 100 nM and 1000 nM (sheet 'Samples'), CATDS: 5.5121042551324002E-2; n = 1
# [7] = test system: DAPK3; set-up: species or system human, MV4-11 + K-562 + COLO205 + SK-N-BE2 + OVCAR-8; settings: read-out: apparent Kd; compound concentrations: 100 nM and 1000 nM (sheet 'Samples'), CATDS: 8.3155449206082505E-2; n = 1
# [8] = test system: DCTPP1; set-up: species or system human, MV4-11 + K-562 + COLO205 + SK-N-BE2 + OVCAR-8; settings: read-out: apparent Kd; compound concentrations: 100 nM and 1000 nM (sheet 'Samples'), CATDS: 5.7600915047594299E-2; n = 1
# [9] = test system: FN3KRP; set-up: species or system human, MV4-11 + K-562 + COLO205 + SK-N-BE2 + OVCAR-8; settings: read-out: apparent Kd; compound concentrations: 100 nM and 1000 nM (sheet 'Samples'), CATDS: 6.5569795708597098E-2; n = 1
# [10] = test system: FN3K; set-up: species or system human, MV4-11 + K-562 + COLO205 + SK-N-BE2 + OVCAR-8; settings: read-out: apparent Kd; compound concentrations: 100 nM and 1000 nM (sheet 'Samples'), CATDS: 6.57741887652563E-2; n = 1
# [11] = test system: MAPK3; set-up: species or system human, MV4-11 + K-562 + COLO205 + SK-N-BE2 + OVCAR-8; settings: read-out: apparent Kd; compound concentrations: 100 nM and 1000 nM (sheet 'Samples'), CATDS: 8.8800747421998102E-2; n = 1
# [12] = test system: NEK2; set-up: species or system human, MV4-11 + K-562 + COLO205 + SK-N-BE2 + OVCAR-8; settings: read-out: apparent Kd; compound concentrations: 100 nM and 1000 nM (sheet 'Samples'), CATDS: 7.0168858397625197E-2; n = 1
# [13] = test system: PBK; set-up: species or system human, MV4-11 + K-562 + COLO205 + SK-N-BE2 + OVCAR-8; settings: read-out: apparent Kd; compound concentrations: 100 nM and 1000 nM (sheet 'Samples'), CATDS: 7.2795732103844296E-2; n = 1
# [14] = biological target: Q6ZSR9 (human, UniProt Q6ZSR9); set-up: species or system MV4-11 + K-562 + COLO205 + SK-N-BE2 + OVCAR-8; settings: read-out: apparent Kd; compound concentrations: 100 nM and 1000 nM (sheet 'Samples'), CATDS: 6.3978551473772294E-2; n = 1
# Chain of Q6ZSR9 (Q6ZSR9 whole entry, looked up): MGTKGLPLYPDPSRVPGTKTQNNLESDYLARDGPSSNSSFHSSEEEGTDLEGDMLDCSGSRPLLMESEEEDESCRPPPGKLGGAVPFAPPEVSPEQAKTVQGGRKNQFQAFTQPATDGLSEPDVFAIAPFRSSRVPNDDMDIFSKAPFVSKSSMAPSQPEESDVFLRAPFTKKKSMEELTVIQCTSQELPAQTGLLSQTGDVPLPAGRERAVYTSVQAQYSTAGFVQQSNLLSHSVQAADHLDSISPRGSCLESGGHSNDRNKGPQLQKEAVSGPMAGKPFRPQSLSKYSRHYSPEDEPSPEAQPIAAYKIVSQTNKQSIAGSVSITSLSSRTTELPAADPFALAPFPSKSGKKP
# [15] = test system: RABL3; set-up: species or system human, MV4-11 + K-562 + COLO205 + SK-N-BE2 + OVCAR-8; settings: read-out: apparent Kd; compound concentrations: 100 nM and 1000 nM (sheet 'Samples'), CATDS: 7.0827671495760899E-2; n = 1
# [16] = test system: TESK1; set-up: species or system human, MV4-11 + K-562 + COLO205 + SK-N-BE2 + OVCAR-8; settings: read-out: apparent Kd; compound concentrations: 100 nM and 1000 nM (sheet 'Samples'), CATDS: 6.7543584282145103E-2; n = 1
# [17] = test system: AKT1; set-up: species or system human, MV4-11 + K-562 + COLO205 + SK-N-BE2 + OVCAR-8; settings: read-out: apparent Kd; compound concentrations:100 nM and 1000 nM (sheet 'Samples'); n = 1
# [18] = test system: AKT2; set-up: species or system human, MV4-11 + K-562 + COLO205 + SK-N-BE2 + OVCAR-8; settings: read-out: apparent Kd; compound concentrations:100 nM and 1000 nM (sheet 'Samples'); n = 1
# [19] = test system: AKT3; set-up: species or system human, MV4-11 + K-562 + COLO205 + SK-N-BE2 + OVCAR-8; settings: read-out: apparent Kd; compound concentrations:100 nM and 1000 nM (sheet 'Samples'); n = 1
# [20] = test system: ATM; set-up: species or system human, MV4-11 + K-562 + COLO205 + SK-N-BE2 + OVCAR-8; settings: read-out: apparent Kd; compound concentrations:100 nM and 1000 nM (sheet 'Samples'); n = 1
# [21] = test system: CAMK4; set-up: species or system human, MV4-11 + K-562 + COLO205 + SK-N-BE2 + OVCAR-8; settings: read-out: apparent Kd; compound concentrations:100 nM and 1000 nM (sheet 'Samples'); n = 1
# [22] = test system: JAK2; set-up: species or system human, MV4-11 + K-562 + COLO205 + SK-N-BE2 + OVCAR-8; settings: read-out: apparent Kd; compound concentrations:100 nM and 1000 nM (sheet 'Samples'); n = 1
# [23] = test system: MAP2K1; set-up: species or system human, MV4-11 + K-562 + COLO205 + SK-N-BE2 + OVCAR-8; settings: read-out: apparent Kd; compound concentrations:100 nM and 1000 nM (sheet 'Samples'); n = 1
# [24] = test system: NQO1; set-up: species or system human, MV4-11 + K-562 + COLO205 + SK-N-BE2 + OVCAR-8; settings: read-out: apparent Kd; compound concentrations:100 nM and 1000 nM (sheet 'Samples'); n = 1
# [25] = test system: PRKCD; set-up: species or system human, MV4-11 + K-562 + COLO205 + SK-N-BE2 + OVCAR-8; settings: read-out: apparent Kd; compound concentrations:100 nM and 1000 nM (sheet 'Samples'); n = 1
# [26] = test system: PRKCQ; set-up: species or system human, MV4-11 + K-562 + COLO205 + SK-N-BE2 + OVCAR-8; settings: read-out: apparent Kd; compound concentrations: 100 nM and 1000 nM (sheet 'Samples'), CATDS: 0.49835750263786499; n = 1
# [27] = test system: PRKCZ; set-up: species or system human, MV4-11 + K-562 + COLO205 + SK-N-BE2 + OVCAR-8; settings: read-out: apparent Kd; compound concentrations:100 nM and 1000 nM (sheet 'Samples'); n = 1
# [28] = test system: RIOK2; set-up: species or system human, MV4-11 + K-562 + COLO205 + SK-N-BE2 + OVCAR-8; settings: read-out: apparent Kd; compound concentrations:100 nM and 1000 nM (sheet 'Samples'); n = 1
# [29] = test system: TTN; set-up: species or system human, MV4-11 + K-562 + COLO205 + SK-N-BE2 + OVCAR-8; settings: read-out: apparent Kd; compound concentrations:100 nM and 1000 nM (sheet 'Samples'); n = 1
# [30] = test system: ADRBK1; set-up: species or system human, MV4-11 + K-562 + COLO205 + SK-N-BE2 + OVCAR-8; settings: read-out: apparent Kd; compound concentrations:100 nM and 1000 nM (sheet 'Samples'); n = 1
# [31] = test system: MAPK14; set-up: species or system human, MV4-11 + K-562 + COLO205 + SK-N-BE2 + OVCAR-8; settings: read-out: apparent Kd; compound concentrations:100 nM and 1000 nM (sheet 'Samples'); n = 1
# [32] = test system: PIK3C2A; set-up: species or system human, MV4-11 + K-562 + COLO205 + SK-N-BE2 + OVCAR-8; settings: read-out: apparent Kd; compound concentrations:100 nM and 1000 nM (sheet 'Samples'); n = 1
# [33] = test system: PRKCI; set-up: species or system human, MV4-11 + K-562 + COLO205 + SK-N-BE2 + OVCAR-8; settings: read-out: apparent Kd; compound concentrations:100 nM and 1000 nM (sheet 'Samples'); n = 1
# [34] = test system: PYGL; set-up: species or system human, MV4-11 + K-562 + COLO205 + SK-N-BE2 + OVCAR-8; settings: read-out: apparent Kd; compound concentrations:100 nM and 1000 nM (sheet 'Samples'); n = 1
# [35] = test system: RPS6KA3; set-up: species or system human, MV4-11 + K-562 + COLO205 + SK-N-BE2 + OVCAR-8; settings: read-out: apparent Kd; compound concentrations:100 nM and 1000 nM (sheet 'Samples'); n = 1
# [36] = test system: STK16; set-up: species or system human, MV4-11 + K-562 + COLO205 + SK-N-BE2 + OVCAR-8; settings: read-out: apparent Kd; compound concentrations:100 nM and 1000 nM (sheet 'Samples'); n = 1
smiles,measurement,setting,value
Cc1ccc(S(=O)(=O)Nc2ccc(Nc3nccc(Nc4cccc5[nH]ncc45)n3)cc2)cc1 [GSK581271A],potency estimated from few doses,[1],1530 nM
same,potency estimated from few doses,[2],2420 nM
O=C1N=C(NCCc2ccc(F)cc2)S/C1=C\c1ccc2ncccc2c1 [RO4508340-000],potency estimated from few doses,[3],1310 nM
same,potency estimated from few doses,[4],643 nM
same,potency estimated from few doses,[5],744 nM
same,potency estimated from few doses,[6],2380 nM
same,potency estimated from few doses,[7],948 nM
same,potency estimated from few doses,[8],2100 nM
same,potency estimated from few doses,[9],1530 nM
same,potency estimated from few doses,[10],1520 nM
same,potency estimated from few doses,[11],844 nM
same,potency estimated from few doses,[12],1320 nM
same,potency estimated from few doses,[13],1220 nM
same,potency estimated from few doses,[14],1620 nM
same,potency estimated from few doses,[15],1290 nM
same,potency estimated from few doses,[16],1430 nM
NCC1CCC(CNc2nc(NCc3ccccc3OC(F)(F)F)ncc2[N+](=O)[O-])CC1 (stereo not drawn) [BIRZ0518XX],potency estimated from few doses,[17],1960 nM
same,potency estimated from few doses,[18],1970 nM
same,potency estimated from few doses,[19],1210 nM
same,potency estimated from few doses,[20],249 nM
same,potency estimated from few doses,[21],1110 nM
same,potency estimated from few doses,[22],517 nM
same,potency estimated from few doses,[23],2280 nM
same,potency estimated from few doses,[24],1290 nM
same,potency estimated from few doses,[25],648 nM
same,potency estimated from few doses,[26],40.3 nM
same,potency estimated from few doses,[27],2020 nM
same,potency estimated from few doses,[28],1910 nM
same,potency estimated from few doses,[29],1030 nM
CCCC(=O)Nc1n[nH]c2ncccc12 [SB-601436],potency estimated from few doses,[30],2140 nM
same,potency estimated from few doses,[31],1310 nM
same,potency estimated from few doses,[32],2470 nM
same,potency estimated from few doses,[33],2080 nM
same,potency estimated from few doses,[34],2170 nM
same,potency estimated from few doses,[35],1890 nM
same,potency estimated from few doses,[36],1480 nM
